Test results reported in PubChem BioAssay AID1159580 (chemical genetic matrix, 2015).
Where “and” joins values, the source holds several entries; their conditions need not be identical. Equal values may be shown once. In all, about 5,500 compounds went through this assay and about 2,000 (36%) were called active. Another 18% or so got no clear call; they are omitted. The list shows a part of the results. A number with no mark means an inactive call. Cut-off read from the data, not from the text of the source: active = normalized growth mostly below about 0.91 (no sharp cut-off); inconclusive = no clear call, values can overlap the other calls; inactive = mostly above about 0.92.

Experiment: chemical genetic growth profiling, strain panel (AID 1159580);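 note: tested at 20 µM; growth read once vehicle control cultures reached saturation at 30 °C; 1 = growth at the plate median or of vehicle wells; lower values mean less growth of the strain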
Details: S. cerevisiae deletion strains, growth OD

SMILES: CC1=C2CCC3C(CC[C@]4(C)C(=O)CCC34)[C@@]2(C)CCC1=O (some centres not stated)
- normalized growth (locus YAL013W, strain DEP1, active compounds read low): 0.961
- normalized growth (locus YAL021C, strain ccr4, active compounds read low): 0.899 (active)
- normalized growth (locus YAL026C, strain drs2, active compounds read low): 0.978
- normalized growth (locus YAL030W, strain snc1, active compounds read low): 0.993
- normalized growth (locus YBL061C, strain skt5, active compounds read low): 0.997
- normalized growth (locus YBR009C, strain hhf1, active compounds read low): 0.956
- normalized growth (locus YBR021W, strain FUR4, active compounds read low): 0.798 (active)
- normalized growth (locus YBR023C, strain chs3, active compounds read low): 0.977
- normalized growth (locus YBR171W, strain sec66, active compounds read low): 0.977
- normalized growth (locus YBR229C, strain ROT2, active compounds read low): 0.981
- normalized growth (locus YBR231C, strain swc5, active compounds read low): 1.04
- normalized growth (locus YBR279W, strain paf1, active compounds read low): 0.972
- normalized growth (locus YCL011C, strain gbp2, active compounds read low): 0.968
- normalized growth (locus YCL016C, strain dcc1, active compounds read low): 0.947
- normalized growth (locus YCL029C, strain bik1, active compounds read low): 0.969
- normalized growth (locus YCL061C, strain MRC1, active compounds read low): 0.967
- normalized growth (locus YCL069W, strain vba3, active compounds read low): 0.983
- normalized growth (locus YCR088W, strain abp1, active compounds read low): 1.01
- normalized growth (locus YDL005C, strain med2, active compounds read low): 0.993
- normalized growth (locus YDL035C, strain GPR1, active compounds read low): 0.922
- normalized growth (locus YDL040C, strain nat1, active compounds read low): 0.999
- normalized growth (locus YDL074C, strain BRE1, active compounds read low): 0.915
- normalized growth (locus YDL101C, strain DUN1, active compounds read low): 0.986
- normalized growth (locus YDL134C, strain PPH21, active compounds read low): 0.981
- normalized growth (locus YDL185W, strain tfp1, active compounds read low): 0.962
- normalized growth (locus YDL192W, strain arf1, active compounds read low): 0.916 (active)
- normalized growth (locus YDR001C, strain nth1, active compounds read low): 0.997
- normalized growth (locus YDR069C, strain doa4, active compounds read low): 1
- normalized growth (locus YDR101C, strain arx1, active compounds read low): 0.982
- normalized growth (locus YDR137W, strain rgp1, active compounds read low): 0.693 (active)
- normalized growth (locus YDR150W, strain NUM1, active compounds read low): 0.986
- normalized growth (locus YDR159W, strain sac3, active compounds read low): 0.998
- normalized growth (locus YDR162C, strain NBP2, active compounds read low): 0.842
- normalized growth (locus YDR195W, strain ref2): 1.15 [resistant] (active)
- normalized growth (locus YDR297W, strain sur2, active compounds read low): 0.995
- normalized growth (locus YDR318W, strain mcm21, active compounds read low): 0.941
- normalized growth (locus YDR334W, strain swr1, active compounds read low): 1.01
- normalized growth (locus YDR335W, strain msn5, active compounds read low): 0.961
- normalized growth (locus YDR388W, active compounds read low): 0.946
- normalized growth (locus YDR392W, strain spt3, active compounds read low): 0.565 (active)
- normalized growth (locus YDR502C, strain sam2, active compounds read low): 0.895 (active)
- normalized growth (locus YEL003W, strain gim4, active compounds read low): 0.971
- normalized growth (locus YEL037C, strain rad23, active compounds read low): 0.985
- normalized growth (locus YEL061C, strain CIN8 (second series), active compounds read low): 0.992
- normalized growth (locus YEL061C, strain CIN8, active compounds read low): 0.967
- normalized growth (locus YER015W, strain faa2, active compounds read low): 0.964
- normalized growth (locus YER016W, strain bim1, active compounds read low): 0.991
- normalized growth (locus YER110C, active compounds read low): 0.957
- normalized growth (locus YER111C, strain swi4, active compounds read low): 0.989
- normalized growth (locus YER155C, strain BEM2 (second series), active compounds read low): 0.904
- normalized growth (locus YER155C, strain BEM2, active compounds read low): 0.997
- normalized growth (locus YER167W, strain BCK2, active compounds read low): 0.931
- normalized growth (locus YFR010W, strain ubp6, active compounds read low): 1.02
- normalized growth (locus YGL078C, strain dbp3, active compounds read low): 0.947
- normalized growth (locus YGL086W, strain mad1, active compounds read low): 0.936
- normalized growth (locus YGL167C, strain pmr1, active compounds read low): 0.963
- normalized growth (locus YGL173C, strain kem1, active compounds read low): 1
- normalized growth (locus YGL227W, strain vid30, active compounds read low): 1.01
- normalized growth (locus YGL240W, strain doc1, active compounds read low): 0.941
- normalized growth (locus YGL248W, strain PDE1, active compounds read low): 0.981
- normalized growth (locus YGL253W, strain hxk2, active compounds read low): 0.979
- normalized growth (locus YGR078C, strain PAC10, active compounds read low): 0.959
- normalized growth (locus YGR135W, strain pre9, active compounds read low): 0.902
- normalized growth (locus YGR229C, strain SMI1, active compounds read low): 0.962
- normalized growth (locus YGR252W, strain gcn5, active compounds read low): 0.836
- normalized growth (locus YHR013C, strain ard1, active compounds read low): 0.943
- normalized growth (locus YHR027C, strain rpn1, active compounds read low): 0.995
- normalized growth (locus YHR030C, strain SLT2, active compounds read low): 0.975 and 0.95
- normalized growth (locus YHR079C, strain IRE1 (second series), active compounds read low): 0.986
- normalized growth (locus YHR079C, strain IRE1, active compounds read low): 0.941
- normalized growth (locus YHR094C, strain hxt1, active compounds read low): 0.984
- normalized growth (locus YHR129C, strain ARP1, active compounds read low): 0.991
- normalized growth (locus YHR142W, strain chs7, active compounds read low): 0.92
- normalized growth (locus YHR200W, strain rpn10, active compounds read low): 0.955
- normalized growth (locus YIL066C, strain RNR3, active compounds read low): 0.937
- normalized growth (locus YIL073C, strain SPO22, active compounds read low): 0.861
- normalized growth (locus YIL125W, strain kgd1, active compounds read low): 0.971
- normalized growth (locus YIR030C, strain dcg1, active compounds read low): 0.971
- normalized growth (locus YJL092W, strain hpr5, active compounds read low): 0.992
- normalized growth (locus YJL095W, strain BCK1 (second series), active compounds read low): 0.992
- normalized growth (locus YJL095W, strain BCK1, active compounds read low): 0.889 and 0.943
- normalized growth (locus YJL115W, strain asf1, active compounds read low): 0.985
- normalized growth (locus YJL129C, strain trk1, active compounds read low): 0.93
- normalized growth (locus YJL134W, strain LCB3, active compounds read low): 0.983
- normalized growth (locus YJL154C, strain vps35, active compounds read low): 0.993
- normalized growth (locus YJL164C, strain tpk1, active compounds read low): 0.938
- normalized growth (locus YJL166W, strain qcr8, active compounds read low): 0.963
- normalized growth (locus YJL168C, strain set2, active compounds read low): 0.978
- normalized growth (locus YJL187C, strain SWE1 (second series), active compounds read low): 0.985
- normalized growth (locus YJL187C, strain SWE1, active compounds read low): 0.989
- normalized growth (locus YJR043C, strain POL32, active compounds read low): 0.99
- normalized growth (locus YJR066W, strain TOR1, active compounds read low): 0.852
